Dicer processing = inhibitors of Dicer pre-microRNA processing, primary screen, biochemical, cat-ELCCA, chemiluminescence. cat-ELCCA pre-miR-21 Dicer processing; stronger effect = higher value. z-score at 25 µM. 6% of 47,000 active. AID 1347074, 2019; in the data active means z-score above about 3, passing the limit was not always enough;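 further: higher signal means more uncleaved substrate so more Dicer inhibition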
Target sequence (Q9UPY3 whole entry, looked up): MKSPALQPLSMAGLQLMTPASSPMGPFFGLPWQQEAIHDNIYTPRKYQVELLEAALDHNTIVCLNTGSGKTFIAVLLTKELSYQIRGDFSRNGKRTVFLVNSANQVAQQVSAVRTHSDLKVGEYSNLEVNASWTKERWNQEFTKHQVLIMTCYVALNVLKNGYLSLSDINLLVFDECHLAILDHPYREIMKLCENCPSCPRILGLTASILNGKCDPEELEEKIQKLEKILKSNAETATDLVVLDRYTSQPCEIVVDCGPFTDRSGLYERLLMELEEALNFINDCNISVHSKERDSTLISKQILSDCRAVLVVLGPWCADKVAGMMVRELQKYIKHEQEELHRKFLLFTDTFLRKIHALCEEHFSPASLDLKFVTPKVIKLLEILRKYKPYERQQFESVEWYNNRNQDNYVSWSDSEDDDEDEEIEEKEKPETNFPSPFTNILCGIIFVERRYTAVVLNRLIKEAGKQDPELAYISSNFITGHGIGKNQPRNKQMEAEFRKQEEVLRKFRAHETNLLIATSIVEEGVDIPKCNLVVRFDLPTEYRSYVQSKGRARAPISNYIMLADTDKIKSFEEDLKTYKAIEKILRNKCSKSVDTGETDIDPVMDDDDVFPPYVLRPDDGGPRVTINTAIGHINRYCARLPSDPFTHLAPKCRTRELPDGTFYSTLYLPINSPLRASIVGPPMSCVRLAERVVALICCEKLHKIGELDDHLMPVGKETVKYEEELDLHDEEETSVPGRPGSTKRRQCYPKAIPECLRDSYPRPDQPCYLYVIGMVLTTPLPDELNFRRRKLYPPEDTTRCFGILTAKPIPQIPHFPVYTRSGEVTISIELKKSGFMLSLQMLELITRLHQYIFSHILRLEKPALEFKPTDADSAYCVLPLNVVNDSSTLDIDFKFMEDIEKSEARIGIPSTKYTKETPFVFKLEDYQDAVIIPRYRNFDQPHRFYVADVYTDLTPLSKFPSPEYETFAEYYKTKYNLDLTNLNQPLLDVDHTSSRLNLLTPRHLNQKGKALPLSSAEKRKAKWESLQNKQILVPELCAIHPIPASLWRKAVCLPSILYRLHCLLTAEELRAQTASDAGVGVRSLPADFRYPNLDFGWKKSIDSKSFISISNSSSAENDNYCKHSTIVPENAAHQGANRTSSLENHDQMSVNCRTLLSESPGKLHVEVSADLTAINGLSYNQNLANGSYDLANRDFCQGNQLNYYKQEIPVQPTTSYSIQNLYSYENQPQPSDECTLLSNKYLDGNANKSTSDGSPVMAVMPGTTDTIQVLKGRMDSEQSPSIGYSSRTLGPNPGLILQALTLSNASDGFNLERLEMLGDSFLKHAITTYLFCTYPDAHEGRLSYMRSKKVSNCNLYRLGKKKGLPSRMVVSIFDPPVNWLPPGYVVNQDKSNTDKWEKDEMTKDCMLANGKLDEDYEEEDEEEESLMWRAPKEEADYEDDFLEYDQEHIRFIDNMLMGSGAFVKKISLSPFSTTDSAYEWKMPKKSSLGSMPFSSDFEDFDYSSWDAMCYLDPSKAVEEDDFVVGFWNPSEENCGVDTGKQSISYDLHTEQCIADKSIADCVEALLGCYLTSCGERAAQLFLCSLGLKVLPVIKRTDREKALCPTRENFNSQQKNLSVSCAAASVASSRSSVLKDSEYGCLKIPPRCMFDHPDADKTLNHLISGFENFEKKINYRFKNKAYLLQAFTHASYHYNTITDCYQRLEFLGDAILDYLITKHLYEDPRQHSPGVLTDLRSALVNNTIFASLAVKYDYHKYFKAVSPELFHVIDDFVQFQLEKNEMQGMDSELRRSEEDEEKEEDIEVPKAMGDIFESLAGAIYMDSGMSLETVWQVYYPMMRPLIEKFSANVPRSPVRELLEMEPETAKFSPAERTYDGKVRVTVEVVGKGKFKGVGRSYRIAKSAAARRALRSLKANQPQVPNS
Each line names hits and unclear results; the compound was inactive in the other large screens. This is one part of a sample in which hits are shown more often than they occur.

COCCN1C(=O)c2oc3ccccc3c(=O)c2C1c1ccc(O)cc1 (stereo unspecified)	none
CCOC(=O)Cn1c(=O)n(-c2ccc(Cl)cc2)c(=O)c2cc(-c3ccccc3)sc21	none
C=CCSc1nnc2[nH]c(=O)cc(N)n12	Dicer processing 5.2
CCCCC(C(=O)O)N1C(=O)C2C3c4ccccc4C(c4ccccc43)C2C1=O (stereo unspecified)	Dicer processing 3.5
O=C(CN1CCN(c2ccccc2)CC1)N1N=C2c3ccccc3CCC2C1c1cccs1 (stereo unspecified)	none
Oc1ccccc1-c1ccnc2cc(-c3ccc(Cl)cc3)nn12	Dicer processing 3.3
Cn1cccc1CNCCc1ccc(S(N)(=O)=O)cc1	none
O=[N+]([O-])c1cccc2cn[nH]c12	none
O=[N+]([O-])c1ccsc1Sc1cccs1	none
Fc1ccc(C2Sc3ccccc3N=C3c4ccccc4OCC32)cc1 (stereo unspecified)	none
CSc1sc(-c2ccnc(SCc3c(Cl)cccc3Cl)n2)c2c1C(=O)CCC2	Dicer processing 3.5
S=C(NC(Cc1ccccc1)c1ccccc1)NC1CC2C=CC1C2 (stereo unspecified)	none
CC(C)OCC(O)Cn1c(NCc2ccco2)nc2c1c(=O)[nH]c(=O)n2C (stereo unspecified)	Dicer processing 3.9
COC(=O)c1scc(S(=O)(=O)Cc2cccs2)c1N/N=C(\C#N)S(=O)(=O)c1cccs1	none
NC(=O)C1CCN(C(=O)CSc2ncccn2)CC1	Dicer processing 3.6
CCOC(=O)NC(=S)Nc1ccc(C(C)(C)C)cc1NC(=S)NC(=O)OCC	none
COc1ccc(OC)c(CN2CCN(C3CCC(C)CC3)CC2)c1 (stereo unspecified)	none
O=C(Nc1ccccc1)c1cc2sccc2s1	none
COc1ccc(C2=NN3C(C2)c2ccccc2OC3c2ccc(C)cc2)cc1OC (stereo unspecified)	none
CCSCCOC(=O)C1=C(C)NC2=C(C(=O)CC(c3ccccc3)C2)C1c1ccc(N(C)C)cc1 (stereo unspecified)	none
NC(=O)c1ccc(-n2nnnc2SCc2ccccc2Br)cc1	Dicer processing 4
CC(C)(C)C(=O)NC(=S)Nc1ccc(C(F)(F)F)cc1	none
O=C(c1ccco1)N(c1cc2sc(=O)oc2c2ccccc12)S(=O)(=O)c1ccc(F)cc1	none
c1ccc(C2Oc3ccccc3C3CC(c4cccs4)=NN32)nc1 (stereo unspecified)	none
C#CCOc1nc2c(c(=O)n(C)c(=O)n2C)n1Cc1ccccc1	none
COc1cc(C2(C)SCc3cc(C)c(C)cc3CS2)ccc1O	none
CSc1nnc(-c2ccc(Br)s2)n1C	none
CN1CCN(Cc2c(O)ccc3c(=O)c(-c4ccccc4)c(C(F)(F)F)oc23)CC1	none
Clc1ccc(-c2cn3c4ccccc4nc3n2CCCN2CCCC2)cc1	none
NC(=S)N=Nc1c(O)[nH]c2ccc(Br)cc12	none
O=C(O)Cc1nc2ccc(Cl)cc2[nH]1	none
Cc1ccc(N2C(=O)C3ON(c4ccccc4)C(c4ccccc4O)C3C2=O)cc1 (stereo unspecified)	none
CCOc1cc(C)c(S(=O)(=O)Nc2cc(C)ccn2)cc1C	none
COc1ccccc1Nc1snc2sc(C(=O)c3ccc(C)cc3)c(N)c12	none
COc1ccc(OCc2nc(C#N)c(N3CCC(C(N)=O)CC3)o2)cc1	none
Cc1cc(Cl)ccc1NC(=S)NNC(=O)c1ccccc1Cl	none
COc1cc(C2C(C(=O)OC3CCCCC3)=C(C)NC3=C2C(=O)CC(C)(C)C3)ccc1O (stereo unspecified)	none
COC(=O)c1cc(S(=O)(=O)NCCc2c[nH]c3ccccc23)oc1C	none
CSc1sc(C(=O)NC(C)(C)C)c(-c2ccc(Cl)cc2)c1C#N	none
COc1cc(C2Nc3ccccc3NC3=C2C(=O)CC(c2ccccc2)C3)cc(Cl)c1O (stereo unspecified)	Dicer processing 3.2
Cc1nn2c(=O)c(NC(=O)c3ccc(F)cc3)cnc2s1	none
CCC(C)OC(=O)Cn1nnc2sc3c(c2c1=O)CCC(C)C3 (stereo unspecified)	none
CSc1cccc(NC(=O)c2sc3nc(C)cc(C)c3c2N)c1	none
CCCCOC(=O)C(C)Oc1ccc2c(=O)c(-c3ccccc3)coc2c1 (stereo unspecified)	none
CSc1sc(-c2nc(C)cs2)c(C)c1-c1ccnc(SCc2ccc(Cl)cc2)n1	none
CCOC(=O)Nc1ccc2c(c1)N(C(=O)N1CCN(C)CC1)c1ccccc1CC2	none
COc1ccc(N2C(=O)CSC2=O)cc1	none
O=S(=O)(CCS(=O)(=O)c1cccs1)c1ccccc1	none
CN1C(=O)C2(/C(=C(/O)c3ccc(Cl)cc3)C(=O)C(=O)N2CCN2CCOCC2)c2ccccc21 (stereo unspecified)	none
COc1ccc(OC)c(S(=O)(=O)N(C(=O)C(C)C)c2ccc3oc(=O)sc3c2)c1	none
Fc1ccc(Nc2nc(-c3ccc(F)c(F)c3)cs2)c(F)c1	Dicer processing 60.2
NC(=O)NC(=O)Nc1ccccc1Cl	Dicer processing 6
COc1ccc(Nc2nc(-c3c(C)nc4ccccn34)cs2)cc1	Dicer processing 3.6
CC(C)C(=O)N(c1ccc2oc(=O)sc2c1)S(=O)(=O)c1ccc(Cl)cc1	none
Cc1ccc(-c2cc3nc(-c4ccco4)cc(C(F)(F)F)n3n2)cc1	none
COC(=O)c1cc(S(=O)(=O)NCc2ccc3c(c2)CCO3)oc1C	none
Nc1ccc(O)c(C(=O)O)c1	none
CCOc1ccc(S(=O)(=O)N(CC)CC)cc1-c1nc2c(C(C)(C)C)nn(C)c2c(=O)[nH]1	none
Cc1nnc(SCC(=O)c2c[nH]c3ccccc23)n1-c1ccccc1	Dicer processing 4.3
O=C(O)c1ccc(N2C(=O)C3CC=CCC3C2=O)cc1Cl (stereo unspecified)	none
CC(C)(C)c1cc2nc(C(F)(F)F)cc(N/N=C/c3ccccc3)n2n1	none
CNC(=O)c1cccc2cccc(Sc3ccccc3C(=O)O)c12	Dicer processing 25
CC1CCN(S(=O)(=O)c2ccc3[nH]c(=O)[nH]c3c2)CC1	none
COc1ccc(O)c(C2=NN3C(C2)c2cccc(OC)c2OC3c2ccc(O)c(OC)c2)c1 (stereo unspecified)	none
Clc1ccc(-c2nnc3sc(-c4ccccc4)nn23)cc1	none
Cc1ccc(OCCSc2nc(N)cc(N)n2)c(C(C)C)c1	Dicer processing 4.87
CCOC(=O)c1c(NC(=O)c2ccncc2)sc2c1CCC2	none
COc1ccc(C2Nc3n[nH]c(C)c3C3=C2C(=O)CC(C)(C)C3)cc1 (stereo unspecified)	none
Cc1cccn2cc(-c3ccc(F)cc3)cc12	Dicer processing 4.4
COC(=O)c1ccsc1NC(=O)CN1c2cccc3cccc(c23)S1(=O)=O	none
COc1cc(C)nc(SCC(N)=O)n1	none
Cc1nn(S(=O)(=O)c2ccc(Cl)cc2)c(C)c1Sc1nccn1C	none
CC1=C(C#N)C(c2ccc3c(c2)OCO3)C2=C(CC(c3ccccc3)CC2=O)N1 (stereo unspecified)	none
Cc1c2c(=O)n(-c3nc4ccccc4s3)[nH]c2cc(=O)n1Cc1ccc(C(=O)O)cc1	Dicer processing 27
Cc1[nH]nc(Nc2ccc(C(C)C)cc2)c1[N+](=O)[O-]	none
CC(=O)c1ccc(S(=O)(=O)NC(=O)NC2CCCCC2)cc1	none
COc1ccc(O)c(C2=NN3C(C2)c2cccc(OC)c2OC3c2cc(OC)ccc2OC)c1 (stereo unspecified)	none
Brc1ccc(CN2CCN(Cc3ccco3)CC2)cc1	Dicer processing 4.5
CCOC(=O)c1c(-c2ccc(C)cn2)csc1N	none
Cn1c(=O)c2c(nc(Oc3ccc(F)cc3Cl)n2C)n(C)c1=O	none
CCCc1c(Cc2c(F)cccc2Cl)c(=O)oc2cc(OC(=O)COC)ccc12	Dicer processing 4.4
O=[N+]([O-])c1ccc2c(c1)C(=NO)c1cc([N+](=O)[O-])ccc1-2	none
COc1cc(N(C)C)c(OC)cc1/C=C(\C#N)c1ccc([N+](=O)[O-])cc1	none
O=C(Cc1cccs1)N1c2ccccc2Sc2ccccc21	none
Nc1cc(=O)[nH]c(=O)n1-c1ccccc1	none
Clc1ccc2c(c1)C1CC(c3ccccc3)=NN1C(c1ccncc1)O2 (stereo unspecified)	Dicer processing 15
CCOC(=O)c1c(C)oc(-c2ccc(Cl)cc2)c1S(=O)(=O)Nc1cccc(C)c1	none
CC(/C=N/OC(=O)c1ccc(F)cc1)=N\Nc1c(Cl)cc(Cl)cc1Cl	none
COc1ccc(O)c(C2=NN3C(C2)c2cccc(OC)c2OC3c2ccccc2F)c1 (stereo unspecified)	none
COc1ccc(C2Nc3ccc(C)cc3-c3cc(C)nn32)cc1 (stereo unspecified)	none

Compound activity from PubChem.
